Over roughly 68,000 sequences, “fluorescence intensity (a.u.)” has its median near 9,100; the highest 2% begin near 16,000. This is one part of a sample in which the highest values are shown more often than they occur.

Chain of OsWRKY34 (Q0JBA9 entry or part of it): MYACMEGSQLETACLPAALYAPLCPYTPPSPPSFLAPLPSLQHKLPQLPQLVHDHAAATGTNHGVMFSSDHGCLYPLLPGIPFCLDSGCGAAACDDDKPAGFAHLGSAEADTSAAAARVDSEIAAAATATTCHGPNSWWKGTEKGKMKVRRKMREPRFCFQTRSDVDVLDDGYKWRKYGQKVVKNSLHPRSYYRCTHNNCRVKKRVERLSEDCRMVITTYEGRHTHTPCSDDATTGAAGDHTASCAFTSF

The assay addresses OsWRKY34 (Oryza sativa, UniProt Q0JBA9 1-250). Description: protein-binding microarray (RPBM); PBS, 2% BSA, 51.3 ng/ul salmon testes DNA, 50 uM zinc acetate, 200 nM TF, 25 C, 1 h; high values mean tight binding. To be noted: protein: recombinant; tags: N-terminal polyhistidine and DsRed monomer fusion (pET32a); label: CyDye5-dUTP incorporated in the synthesized complementary strand; 3' TTTTT single-stranded linker to array surface; dsDNA, one strand shown. In short, it runs like this: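 Using Ni–NTA, transcription factors fused N-terminally to polyhistidine and DsRed were purified after expression in E. coli BL21-CodonPlus. These were incubated at 200 nM with a blocked, double-stranded custom Agilent array for 1 h at 25 °C in a buffer containing 50 µM zinc acetate, and the array was washed. The binding signal is per-feature fluorescence intensity (arbitrary units) on an Axon 4000B scanner.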
As for “TTGACTTTTTAAAATATGTTTGACCGTTCGTCTTATTCAACGGAGTCACCTAGTGCAG”, the binding signal was 8040 fluorescence intensity (a.u.). As for “CTTTCTTTTTCCTTCTCTCTCTCTTTTCTTTCTTTTCTTTCGGAGTCACCTAGTGCAG”, the binding signal is 13600 fluorescence intensity (a.u.). For “CACCATCCATGCATATGCATCTTGTAGTTATTGCTTGCTCCGGAGTCACCTAGTGCAG”, the binding signal was 9580 fluorescence intensity (a.u.). As to “CTCTTTTCTTTCTTTTCTTTTCCTTTCTTTTTCCTTTCTTCGGAGTCACCTAGTGCAG”, the binding signal is 8540 fluorescence intensity (a.u.). As to “ACGGCATTTTTCGCCCCTTTTGTCACTGAAACACTTCACCCGGAGTCACCTAGTGCAG”, the binding signal is 8860 fluorescence intensity (a.u.). Regarding “ACTCCCTTGCTTTTTCTCGCTATCAATCACAATAATCCAACGGAGTCACCTAGTGCAG”, the binding signal is 9590 fluorescence intensity (a.u.). Take “CCGTTTCAAAATATTTGACACCGTTGACTTTTTAGTACGTCGGAGTCACCTAGTGCAG”: the binding signal was 26800 fluorescence intensity (a.u.).

“TATTTTTAAAAAAGTCAACGGCGTCTTGTGGGATGGAGGGCGGAGTCACCTAGTGCAG”: the binding signal was 21300 fluorescence intensity (a.u.). For the sequence “ATATTTAAAAAAGTCAACGGCGTCAAACATTTTGAAACGGCGGAGTCACCTAGTGCAG”, the binding signal was 16800 fluorescence intensity (a.u.). In the case of “CCCTATCCATTAATTACTCGCTTCGTGGTCGGAATCCATGCGGAGTCACCTAGTGCAG”, the binding signal is 8200 fluorescence intensity (a.u.).

Turning to “CCACGCTATCCCATGCGATTCGAGAAGGTTCCACACACACCGGAGTCACCTAGTGCAG”, the binding signal is 8430 fluorescence intensity (a.u.). Consider “AATATTTTTTTGAGGTTTTTTGTTGCGTTTAAAATTCAAACGGAGTCACCTAGTGCAG”, for which the binding signal was 8110 fluorescence intensity (a.u.). On to “ATATTTAAAAAAGTCAACGGCGTCAAACATTTTGAGATAGCGGAGTCACCTAGTGCAG”, for which the binding signal was 9320 fluorescence intensity (a.u.). For the sequence “ACAAATGGTCAAACGTTGATAAAAAAGTCAACGGCGTCATCGGAGTCACCTAGTGCAG”, the binding signal was 20600 fluorescence intensity (a.u.). Under “GGCCATAGCGTGTATTGTTGTGTTTGTGTGTAAAATTTTTCGGAGTCACCTAGTGCAG” stands 11300 fluorescence intensity (a.u.).

For the sequence “ATTTGACACCGTTAACCTTTTAGCACATGTTTGACCGTTCCGGAGTCACCTAGTGCAG”, the binding signal was 11900 fluorescence intensity (a.u.). In the case of “GCGAGGTCGGGGAGGTGGGTGCACAGTGCCCTGCGAGATGCGGAGTCACCTAGTGCAG”, the binding signal was 8120 fluorescence intensity (a.u.). With “GGGGTGGCGGTGGCGGTGGTGGTGGTGGTGGTGGTGGAGTCGGAGTCACCTAGTGCAG”, the binding signal is 41600 fluorescence intensity (a.u.).

Turning to “TTTTTACAACCCTGCGATTCAGATAGACCTTACCATTTTTCGGAGTCACCTAGTGCAG”, the binding signal is 8940 fluorescence intensity (a.u.).

Take “AGGTTGCCAGCGTGTGGGGTGGGTTATTTTCGTGTGCGGGCGGAGTCACCTAGTGCAG”: the binding signal was 11100 fluorescence intensity (a.u.). “TCCTCTTCTGTTTTTCTGTTTTTTTTCGTTTCTCTTCCCTCGGAGTCACCTAGTGCAG”: the binding signal is 13300 fluorescence intensity (a.u.). Take “AAAATTCCTAAAACTACTTGCTACTATTCTCTCTCCAACTCGGAGTCACCTAGTGCAG”: the binding signal is 8240 fluorescence intensity (a.u.). Regarding “ATATGTTTAAAAAAGTCAACGGCGTCAAACATTTAGGGATCGGAGTCACCTAGTGCAG”, the binding signal was 18600 fluorescence intensity (a.u.). Regarding “TAAAAAAGTCAACGGCGTTAAACATTTTGGGATGGAGGGACGGAGTCACCTAGTGCAG”, the binding signal was 11200 fluorescence intensity (a.u.).

With “TCAAACATTTAAAAAAAAAGTCAACGGCGTCAAATATTTTCGGAGTCACCTAGTGCAG”, the binding signal is 8470 fluorescence intensity (a.u.). Consider “TTTAAAAGTCAACGGCGTCAGAGGGAGTATATATTTTAGCCGGAGTCACCTAGTGCAG”, for which the binding signal is 9840 fluorescence intensity (a.u.). For “CGCACCGTCGACTAGTCCCGTCCCGTCGCGCCGTTGCCTTCGGAGTCACCTAGTGCAG”, the binding signal is 8590 fluorescence intensity (a.u.). Next, “CTCCGTTTGTAAATATTTGACGCCGTTGACTTTTTAAAATCGGAGTCACCTAGTGCAG”: 22700 fluorescence intensity (a.u.); “CGTTGACTTTTTTAAAAGTGTTTGACTGTTCGTCTTTTTTCGGAGTCACCTAGTGCAG”: 30500 fluorescence intensity (a.u.); “CTGTCTTCACCGTGCCGCTCCTTTCCTTCCATTTCATCTCCGGAGTCACCTAGTGCAG”: 8440 fluorescence intensity (a.u.). Under “GGGGAGGCGGGTGGGGTTGAGGAGGTCGGTGGCCTCGGCGCGGAGTCACCTAGTGCAG” stands 12300 fluorescence intensity (a.u.); under “TCATTGCACCTCTCATTTAACAAGGGATATAATAGTTCTTCGGAGTCACCTAGTGCAG”, 8360 fluorescence intensity (a.u.). On to “CCCGCACCGCAACACGCACACCCACGCGCACGCACAAACCCGGAGTCACCTAGTGCAG”, for which the binding signal was 8060 fluorescence intensity (a.u.). As for “CCGACTGCTCAATCACCACCGGTCTGACCGGCTACCAGAGCGGAGTCACCTAGTGCAG”, the binding signal was 17200 fluorescence intensity (a.u.). For the sequence “TGTACATGTGTTTGATTTTGCTTGTGGTTGCCGTGGATTTCGGAGTCACCTAGTGCAG”, the binding signal was 11500 fluorescence intensity (a.u.).

Take “CAGGGGTGGGTGTTAGCTGTTGTGCAAGAAGTGGTGTTTGCGGAGTCACCTAGTGCAG”: the binding signal is 10600 fluorescence intensity (a.u.). As to “GCGCTTCGATTTGGTTTGGTTTGATTCGGTTTGCGAGATGCGGAGTCACCTAGTGCAG”, the binding signal was 8780 fluorescence intensity (a.u.). As for “TTTAAATAAAACGAATGGTCAAACGTTGATAAAAAGTCAACGGAGTCACCTAGTGCAG”, the binding signal is 13300 fluorescence intensity (a.u.). Next, “ATTTCTAAATATTTGACGTCGTTGACTTTTTTAAACATGTCGGAGTCACCTAGTGCAG”: 26800 fluorescence intensity (a.u.); “TGGTGGGCGGTGGAGTTATTTTCTTAATAGAGCATTGAGACGGAGTCACCTAGTGCAG”: 23900 fluorescence intensity (a.u.). “GAGTAGGATGGGGTTTGATTTTGGGGTTCGTGGGGTCGAGCGGAGTCACCTAGTGCAG”: the binding signal was 17100 fluorescence intensity (a.u.). Under “GGACGGCGGCGAGCGGCGAGGAGGAGGCGGGGAGGTGGGACGGAGTCACCTAGTGCAG” stands 9580 fluorescence intensity (a.u.); under “CCACTGACTACTGATGGGTGTGTTGATAGTGTTTTGTCAGCGGAGTCACCTAGTGCAG”, 8870 fluorescence intensity (a.u.). Take “TTACACGCCTAATCATCGAAAACCTAATCTTATGCTTTCTCGGAGTCACCTAGTGCAG”: the binding signal was 8790 fluorescence intensity (a.u.). Under “ACCCAAAGCCACCCGCAACAACCGACGACGACGACGACCGCGGAGTCACCTAGTGCAG” stands 18200 fluorescence intensity (a.u.). For the sequence “ACCATCAAGTTCTGCTTTTCTTCCCCATGTTTTTTTGCCCCGGAGTCACCTAGTGCAG”, the binding signal was 10700 fluorescence intensity (a.u.). Regarding “GCTTGCTTGCTTGTTGCTTCCATTCCATTCCATTCCACACCGGAGTCACCTAGTGCAG”, the binding signal was 10400 fluorescence intensity (a.u.). Regarding “TTGTTGATTTTTTTTCAGAATTTTTATCACTATTTGTCTTCGGAGTCACCTAGTGCAG”, the binding signal is 8570 fluorescence intensity (a.u.). As for “ATCTGTACAGTTTGTGACTAATTTGCAAGACGAATCTTTTCGGAGTCACCTAGTGCAG”, the binding signal was 11500 fluorescence intensity (a.u.).

In the case of “GGATACGGCACCTTTGCGAGCTGCGTCGACCGCTCCGCCGCGGAGTCACCTAGTGCAG”, the binding signal was 9650 fluorescence intensity (a.u.). For the sequence “GGTTCTGTTCTATATACTCCGACACCATACTGATTAGTCTCGGAGTCACCTAGTGCAG”, the binding signal is 10900 fluorescence intensity (a.u.).

“TTTTGAGTTTTTGTGTGAACTGTTTGACCACTCGTCTTATCGGAGTCACCTAGTGCAG”: the binding signal was 8250 fluorescence intensity (a.u.).

With “CCATCTCCTTCAGCCTTCGCTTCATCTGGTCGAGCTCCTGCGGAGTCACCTAGTGCAG”, the binding signal was 9080 fluorescence intensity (a.u.). Consider “CTAGCTCACACACAATTGCATACACCTAGCTCAAAAGCCTCGGAGTCACCTAGTGCAG”, for which the binding signal is 9080 fluorescence intensity (a.u.). Next, “CATGTGCTCAAAGCTTATCTGCATACAAGCCTTCGAGACCCGGAGTCACCTAGTGCAG”: 64100 fluorescence intensity (a.u.).

The values are drawn from article PMC7819943, “Rice protein-binding microarrays: a tool to detect cis-acting elements near promoter regions in rice”.
